# Only a selection was taken, and hits are over-represented in it overall.
# Dicer processing – human Dicer pre-microRNA cleavage inhibition | cat-ELCCA pre-miR-21 Dicer processing, chemiluminescence; stronger effect = higher value | z-score at 25 µM | actives 6% (n = 47,000) | AID 1347074; in the data active = z-score above about 3, passing the limit was not always enough;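 note: plate controls were vehicle for no effect and no enzyme for full effect; higher signal means more uncleaved substrate so more Dicer inhibition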
# Target sequence (Q9UPY3 whole entry, looked up): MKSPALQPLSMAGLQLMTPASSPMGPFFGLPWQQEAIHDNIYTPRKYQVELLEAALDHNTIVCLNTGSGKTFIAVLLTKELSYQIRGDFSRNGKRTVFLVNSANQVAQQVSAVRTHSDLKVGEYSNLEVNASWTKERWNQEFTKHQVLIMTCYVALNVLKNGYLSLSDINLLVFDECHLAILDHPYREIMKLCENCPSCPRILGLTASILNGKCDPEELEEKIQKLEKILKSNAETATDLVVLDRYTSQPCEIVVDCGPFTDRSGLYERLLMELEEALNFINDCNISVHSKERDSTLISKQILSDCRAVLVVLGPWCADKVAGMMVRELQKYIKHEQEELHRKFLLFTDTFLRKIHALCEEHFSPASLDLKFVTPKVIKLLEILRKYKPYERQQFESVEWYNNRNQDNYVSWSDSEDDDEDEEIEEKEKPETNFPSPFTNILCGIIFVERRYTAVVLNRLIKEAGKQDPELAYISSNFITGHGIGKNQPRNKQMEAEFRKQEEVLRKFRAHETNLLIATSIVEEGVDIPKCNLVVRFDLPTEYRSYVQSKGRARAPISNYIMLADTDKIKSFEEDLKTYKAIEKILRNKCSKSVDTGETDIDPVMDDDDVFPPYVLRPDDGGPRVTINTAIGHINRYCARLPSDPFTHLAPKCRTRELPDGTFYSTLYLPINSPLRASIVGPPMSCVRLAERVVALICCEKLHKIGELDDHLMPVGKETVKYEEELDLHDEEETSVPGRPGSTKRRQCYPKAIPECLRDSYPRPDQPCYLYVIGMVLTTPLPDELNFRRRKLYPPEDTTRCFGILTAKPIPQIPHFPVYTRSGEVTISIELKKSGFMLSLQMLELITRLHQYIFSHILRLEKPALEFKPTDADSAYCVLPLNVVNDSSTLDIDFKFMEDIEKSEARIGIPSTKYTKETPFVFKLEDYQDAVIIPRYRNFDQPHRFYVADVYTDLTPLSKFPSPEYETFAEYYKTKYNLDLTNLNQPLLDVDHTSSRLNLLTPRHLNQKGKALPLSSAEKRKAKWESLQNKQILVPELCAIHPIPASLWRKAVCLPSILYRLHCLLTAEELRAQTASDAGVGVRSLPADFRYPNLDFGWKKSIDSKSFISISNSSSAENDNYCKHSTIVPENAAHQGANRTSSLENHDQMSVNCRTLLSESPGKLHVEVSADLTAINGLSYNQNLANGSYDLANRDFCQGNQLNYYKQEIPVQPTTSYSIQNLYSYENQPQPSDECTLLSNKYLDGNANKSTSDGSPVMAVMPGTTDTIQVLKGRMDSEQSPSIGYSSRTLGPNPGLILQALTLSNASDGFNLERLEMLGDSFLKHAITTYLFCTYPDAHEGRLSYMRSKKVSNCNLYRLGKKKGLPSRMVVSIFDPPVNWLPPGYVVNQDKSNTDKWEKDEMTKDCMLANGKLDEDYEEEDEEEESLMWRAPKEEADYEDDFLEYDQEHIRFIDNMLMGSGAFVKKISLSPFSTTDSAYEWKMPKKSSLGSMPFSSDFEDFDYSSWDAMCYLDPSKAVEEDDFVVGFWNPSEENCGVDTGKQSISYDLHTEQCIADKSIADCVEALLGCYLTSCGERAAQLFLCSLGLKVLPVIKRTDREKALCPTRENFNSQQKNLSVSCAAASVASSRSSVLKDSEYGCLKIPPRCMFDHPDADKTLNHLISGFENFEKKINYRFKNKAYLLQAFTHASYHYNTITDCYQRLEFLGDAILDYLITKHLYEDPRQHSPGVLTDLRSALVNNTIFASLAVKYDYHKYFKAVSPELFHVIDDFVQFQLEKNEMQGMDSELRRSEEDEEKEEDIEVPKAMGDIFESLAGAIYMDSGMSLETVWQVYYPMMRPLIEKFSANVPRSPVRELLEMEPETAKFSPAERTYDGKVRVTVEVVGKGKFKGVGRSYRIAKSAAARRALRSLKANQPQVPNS
# Starred values were filed as active, the others as inactive.
SMILES,Dicer processing
O/N=C/c1ncc(C(F)(F)F)cc1Sc1ccc(Cl)cc1,-0.53
CCc1cc2c(=O)c(-c3nc4ccccc4n3C)c(C)oc2cc1O,1.3
CCOC(=O)C1=C(C)NC2=C(C(=O)CC(c3ccccc3)C2)C1c1cccc(O)c1 (centres undefined),1.2
CC1Cc2cc(/C(O)=C3/C(=O)C(=O)N(CCN(C)C)C34C(=O)N(C)c3ccccc34)ccc2O1 (centres undefined),4.4*
CCOC(=O)c1cc(C2CC2)nc2ccccc12,-1.2
CCN(CC)CC(=O)Nc1c(C#N)cnn1-c1ccccc1,4.7*
NC(=O)CSc1ccc2ccccc2n1,-0.57
O=C1CCCC2=C1C(c1ccc(F)cc1)C1C(=O)c3ccccc3C1=N2 (centres undefined),-0.85
CC(C)(C)c1ccc(OCc2nc(-c3cccnc3)no2)cc1,-1.1
Cc1cc(C)cc(NC(=S)NCCCNC(=O)OC(C)(C)C)c1,-0.24
CCc1cc2c(=O)c(-c3nc4ccccc4[nH]3)coc2c(CN2CCCC(C)C2)c1O (centres undefined),3.3*
COc1ccc(C2CC(=O)C3=C(C2)NC(C)=C(C#N)C3c2ccc(F)cc2)cc1 (centres undefined),4.5*
Clc1cc(Cl)cc(Oc2nc(-c3ccccc3)ns2)c1,2.3
O=C(Nc1nc(-c2ccccc2)cs1)C1CC1,6.7
c1ccc(Cc2cn3cc(-c4ccccc4)nc3s2)cc1,-0.47
Cc1ccccc1Cn1c(-c2cncs2)nc2ccccc21,0.83
COC(=O)c1cnc(Sc2ccccc2NC(=O)Nc2cc(Cl)cc(Cl)c2)c([N+](=O)[O-])c1,-1.3
CCOC(=O)c1c(NC(=S)Nc2cc(C)ccn2)sc(C)c1C,-0.56
OC(CN1C=CC(C(F)(F)F)=NCC1)C(F)(F)F (centres undefined),-0.59
O=C(c1ccccc1)c1ccc2c(c1)OCCO2,-1.1
CCOc1cc(-c2cc(OCC)c3c(C)oc(C)c3c(=O)c2)ccc1O,3.5*
CC1(C)CC(=O)c2cnc(N3CCN(Cc4ccc5c(c4)OCO5)CC3)nc2C1,1.1
O=C(Nc1cccc(Cl)c1)N1CCN(c2nsc3ccccc23)CC1,-0.99
Nc1nc2c(nc(N3CCCCCC3)n2[C@H]2O[C@@H](CO)[C@H](O)[C@@H]2O)c(=O)[nH]1,-0.5
COc1ccc(NC(=O)CSCC(=O)O)cc1OC,-1.7
SMILES,Dicer processing
CCOC(=O)Cc1nnc2c(N(CC)c3ccccc3)nc3nonc3n12,2.3
N#CCC(=O)N/N=C/c1ccc(-c2cc(C(F)(F)F)cc(C(F)(F)F)c2)o1,-1.3
Clc1ccc(-c2cncn2N2CCCCC2)cc1,-0.18
S=C(N/N=C/c1ccc(Cl)c(Cl)c1)NC1CC2CCC1C2 (centres undefined),-2.2
CCOC(=O)c1nc(-c2ccccc2)sc1-c1ccn[nH]1,-0.47
Cc1cc(NNC(=O)Nc2cccc(Cl)c2)nc2c1c(C)nn2C,0.59
CCOC(=O)c1c(C)n(C)c2cc(CN(C)C)c(O)c(S(=O)(=O)c3ccccc3)c12,3.8*
Cc1cccn2cc(-c3cccc(S(=O)(=O)N4CCOCC4)c3)nc12,0.78
Cc1noc(-c2ccc(Cl)cc2)c1NC(=O)NN1CCCCC1,0.24
O=C(COc1ccc2c(=O)c(-c3ccccc3)coc2c1)OC1CCCCC1,-0.48
N#Cc1c(NC(=O)CSc2ccc(Cl)cc2)sc2c1CCC2,0.24
Cn1c(=O)c(NCc2ccccc2)c2c3c(cccc31)C(=O)c1ccccc1-2,-0.5
CCOC(=O)c1cnc(NNC(=O)c2ccccc2F)nc1C(F)(F)F,1.9
COC(=O)/C(C#N)=C/c1cccn1CCCn1ccnc1,-0.17
CC1CN(c2ccc3nnc(-c4ccc(C(F)(F)F)cc4)n3n2)CC(C)O1 (centres undefined),-0.75
Nc1nc(SCC(=O)c2ccc(Cl)cc2)nc2sc3c(c12)CCCCC3,-1.4
Cc1ccc(S(=O)(=O)N2CCN(S(=O)(=O)c3ccccc3)C2c2ccc(N(C)C)cc2)cc1 (centres undefined),2.1
CCOC(=O)/C(C#N)=C/Nc1cc(C)on1,-1.1
O=S(=O)(O)c1cc(O)c2ccc3c(S(=O)(=O)O)cc(S(=O)(=O)O)c4ccc1c2c34,-1.4
CCCCC(=O)N1c2ccccc2NC2=C(C(=O)CCC2)C1c1cccs1 (centres undefined),-0.59
COc1ccc(C2CC(=O)C3=C(C2)NC(C)=C(C(=O)OCC(C)C)C3c2ccncc2)cc1 (centres undefined),0.73
CCCCC1(O)C(=O)c2ccccc2N(c2ccccc2)C1=O (centres undefined),1.6
CCCCSC1=C(C#N)C(=O)NC(c2ccc(OC)c(OC)c2)S1 (centres undefined),3.4*
Cn1c(N)c(C(C[N+](=O)[O-])c2ccc(Cl)cc2Cl)c(=O)n(C)c1=O (centres undefined),3.4*
Fc1cccc(Cl)c1Cn1nnc(-c2c(Cl)cccc2Cl)n1,0.74
SMILES,Dicer processing
Cc1ccc(C(=O)COC(=O)c2cccc(N3C(=O)c4c(C)nc5ccccc5c4C3=O)c2)cc1,0.43
OCCCNc1ncnc2c1oc1ccccc12,0.01
COC(=O)C1=C(C)NC2=C(C(=O)CCC2)C1c1cccc(Br)c1 (centres undefined),-0.4
COC(=O)CO/N=C/c1ccc(Cl)cc1Cl,-0.09
CC1CN(C(=O)c2cc3n(n2)C(C(F)(F)F)CC(c2ccco2)N3)CC(C)O1 (centres undefined),1.7
O=c1oc(-c2ccc(Br)cc2)nc2sc3c(c12)CCC3,-0.23
Cc1cc(C)n(CCS(=O)(=O)c2ccc(Cl)cc2)n1,0.93
CCSCCOC(=O)C1=C(C)NC2=C(C(=O)CCC2)C1c1ccc(F)cc1 (centres undefined),6.4*
Cn1nc(NC(=O)Cn2ccc(C(F)(F)F)n2)c2ccccc21,0.32
COc1ccc(Nc2ncnc3ccccc23)cc1,6.2
COc1ccc(OC)c(C2SCCN2S(=O)(=O)c2ccccc2)c1 (centres undefined),2.2
O=c1oc2ccccc2c2c1ncn2CCN1CCCCC1,-0.72
COc1ccc(CCNc2oc(COc3ccccc3)nc2C#N)cc1OC,-1.6
O=C(Cn1nc(C(F)(F)F)c2c1CCC2)Nc1ccc2c(c1)OCO2,-0.16
O=C(Nc1ccc(Cl)cc1Cl)c1cccnc1Sc1cccc(Cl)c1,5.5
N#CCSc1n[nH]c(=O)n1-c1ccc(Cl)cc1,-2.3
COC(=O)CCS(=O)(=O)c1ccc(Br)cc1,2.1
S=C(Nc1ccc(Cl)cc1)Nc1ccc(Cl)cc1,1.8
COc1cc(C2C(C#N)=C(N)Oc3n[nH]c(C)c32)ccc1OCc1ccccc1Cl (centres undefined),-9
Nc1c(-c2nnnn2-c2ccc(F)cc2)cnc2ccccc12,2.1
Cc1ccc(N=C/C=C(/Nc2ccc(C)cc2)c2ccc(Cl)cc2)cc1,0.04
C#Cc1cccc(NC(=S)NNC(=S)Nc2cccc(C#C)c2)c1,8.9*
C/C(=N\OCc1cccc(C(=O)O)c1)c1ccc(Cl)c(Cl)c1,2.1
CCc1ccc(CN2CCC(N3CCN(CCO)CC3)CC2)cc1,0.59
COc1ccc(C2CC(=O)C3=C(C2)NC(C)=C(C(=O)OC(C)C)C3c2cccc(C)c2)cc1OC (centres undefined),2
SMILES,Dicer processing
COc1ccc(C2C(C#N)=C(N)Oc3n[nH]c(-c4ccccc4)c32)cc1 (centres undefined),-5.3
Cc1ccc(-c2noc(-c3cc(-c4ccccc4)c(C(F)(F)F)s3)n2)cc1,1.9
COC(=O)Cc1c(-c2ccccc2)c2cc(Br)ccc2[nH]c1=O,3.9*
COC(=O)C1=C(C)NC(C)=C(C(=O)OCC(C)C)C1c1ccccc1[N+](=O)[O-] (centres undefined),3.9*
Cc1nc2ccccn2c1-c1csc(Nc2ccc(Cl)cc2)n1,7.1*
CC1=C(C(=O)OCCOc2ccccc2)C(c2ccncc2)C2=C(CCCC2=O)N1 (centres undefined),1.2
Cc1nnsc1-c1nc2cccc(C)c2c(=O)o1,3.4*
O=c1[nH]c2ccc(S(=O)(=O)NCCc3ccc(F)cc3)cc2[nH]1,1.9
CCN1C(=O)C2(/C(=C(/O)c3ccc(OC)c(C)c3)C(=O)C(=O)N2CCN(C)C)c2ccccc21 (centres undefined),-4

# Screening data deposited in PubChem by Center for Chemical Genomics, University of Michigan.
